Source: PubChem
This is a sample that favours compounds with a hit; in the whole collection about 0.9% have one here.
SRC3 TRFRET art = TR-FRET artefact, counter-screen to PPARgamma/SRC-3 agonist assay | PPARgamma/SRC-3 format; stronger effect = higher value | AID 1048 | TR-FRET ratio at 8 µM | 0.39% of 99,000 active; in the data active = TR-FRET ratio above about 2000
SRC1 TRFRET art = counter-screen for PPARgamma SRC-1 recruitment agonists: TR-FRET artefact. TR-FRET detection artefact counter-screen, emission ratio; stronger effect = higher value. AID 1051. 0.34% of 99,000 active. TR-FRET ratio at 8 µM; in the data active = TR-FRET ratio above about 2300
TR-FRET SRC-2 ct = flags TR-FRET format artefacts in PPARgamma SRC-2 recruitment agonist screen | TR-FRET ratio at 8 µM | TR-FRET artefact counter-screen; stronger effect = higher value | 0.4% of 200,000 active; in the data active = TR-FRET ratio above about 2000
PPARg SRC2 recr = promotes SRC-2 coactivator recruitment by human PPARgamma | P37231 | activation, % at 8 µM | 0.34% of 200,000 active | PPARgamma LBD-SRC-2 recruitment, biochemical
PPARg SRC-1 ag = promotes SRC-1 coactivator recruitment by human PPARgamma; AID 631; PPARgamma-SRC-1 coactivator recruitment biochemical assay; P37231; activation, % at 8 µM; 0.41% of 200,000 active; in the data active = activation above about 19%
PPARg SRC-3 ag = PPARgamma-driven SRC-3 recruitment agonism; biochemical PPARgamma/SRC-3 coactivator recruitment assay; activation, % at 8 µM; P37231; 0.26% of 200,000 active; in the data active = activation above about 23%
PPARg SRC2 conf = human PPARgamma SRC-2 recruitment agonism, confirmation | biochemical SRC-2 recruitment by PPARgamma | AID 1297 | activation, % at 8 µM | shares compounds with PPARg SRC-3 ag | 52% of 790 active
PPARg SRC1 ag = human PPARgamma SRC-1 recruitment agonism, confirmation | shares compounds with PPARg SRC-3 ag | PPARgamma–SRC-1 coactivator recruitment biochemical assay | activation, % at 8 µM | 43% of 790 active | AID 1300; in the data active = activation above about 20%
PPARg SRC3 conf = human PPARgamma SRC-3 recruitment agonism, confirmation. biochemical PPARgamma-SRC-3 coactivator recruitment, agonist mode. 29% of 790 active. shares compounds with PPARg SRC-3 ag. activation, % at 8 µM. AID 1301; in the data active = activation above about 24%
Target sequence (P37231 whole entry, looked up): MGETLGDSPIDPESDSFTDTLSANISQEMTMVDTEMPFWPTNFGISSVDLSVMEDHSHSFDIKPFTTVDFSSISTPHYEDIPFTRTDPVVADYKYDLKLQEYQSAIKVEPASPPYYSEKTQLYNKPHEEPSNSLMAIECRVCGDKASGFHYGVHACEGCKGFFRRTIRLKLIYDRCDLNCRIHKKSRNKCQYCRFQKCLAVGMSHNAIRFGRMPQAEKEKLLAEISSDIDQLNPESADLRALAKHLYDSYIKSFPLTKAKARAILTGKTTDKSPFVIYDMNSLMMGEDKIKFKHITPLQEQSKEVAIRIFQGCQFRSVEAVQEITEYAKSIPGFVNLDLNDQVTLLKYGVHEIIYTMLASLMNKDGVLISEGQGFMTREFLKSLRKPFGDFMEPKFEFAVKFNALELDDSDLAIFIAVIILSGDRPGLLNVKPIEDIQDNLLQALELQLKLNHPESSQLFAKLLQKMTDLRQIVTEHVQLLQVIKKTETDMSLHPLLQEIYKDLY
Target sequence (Q9Y6Q9 whole entry, looked up): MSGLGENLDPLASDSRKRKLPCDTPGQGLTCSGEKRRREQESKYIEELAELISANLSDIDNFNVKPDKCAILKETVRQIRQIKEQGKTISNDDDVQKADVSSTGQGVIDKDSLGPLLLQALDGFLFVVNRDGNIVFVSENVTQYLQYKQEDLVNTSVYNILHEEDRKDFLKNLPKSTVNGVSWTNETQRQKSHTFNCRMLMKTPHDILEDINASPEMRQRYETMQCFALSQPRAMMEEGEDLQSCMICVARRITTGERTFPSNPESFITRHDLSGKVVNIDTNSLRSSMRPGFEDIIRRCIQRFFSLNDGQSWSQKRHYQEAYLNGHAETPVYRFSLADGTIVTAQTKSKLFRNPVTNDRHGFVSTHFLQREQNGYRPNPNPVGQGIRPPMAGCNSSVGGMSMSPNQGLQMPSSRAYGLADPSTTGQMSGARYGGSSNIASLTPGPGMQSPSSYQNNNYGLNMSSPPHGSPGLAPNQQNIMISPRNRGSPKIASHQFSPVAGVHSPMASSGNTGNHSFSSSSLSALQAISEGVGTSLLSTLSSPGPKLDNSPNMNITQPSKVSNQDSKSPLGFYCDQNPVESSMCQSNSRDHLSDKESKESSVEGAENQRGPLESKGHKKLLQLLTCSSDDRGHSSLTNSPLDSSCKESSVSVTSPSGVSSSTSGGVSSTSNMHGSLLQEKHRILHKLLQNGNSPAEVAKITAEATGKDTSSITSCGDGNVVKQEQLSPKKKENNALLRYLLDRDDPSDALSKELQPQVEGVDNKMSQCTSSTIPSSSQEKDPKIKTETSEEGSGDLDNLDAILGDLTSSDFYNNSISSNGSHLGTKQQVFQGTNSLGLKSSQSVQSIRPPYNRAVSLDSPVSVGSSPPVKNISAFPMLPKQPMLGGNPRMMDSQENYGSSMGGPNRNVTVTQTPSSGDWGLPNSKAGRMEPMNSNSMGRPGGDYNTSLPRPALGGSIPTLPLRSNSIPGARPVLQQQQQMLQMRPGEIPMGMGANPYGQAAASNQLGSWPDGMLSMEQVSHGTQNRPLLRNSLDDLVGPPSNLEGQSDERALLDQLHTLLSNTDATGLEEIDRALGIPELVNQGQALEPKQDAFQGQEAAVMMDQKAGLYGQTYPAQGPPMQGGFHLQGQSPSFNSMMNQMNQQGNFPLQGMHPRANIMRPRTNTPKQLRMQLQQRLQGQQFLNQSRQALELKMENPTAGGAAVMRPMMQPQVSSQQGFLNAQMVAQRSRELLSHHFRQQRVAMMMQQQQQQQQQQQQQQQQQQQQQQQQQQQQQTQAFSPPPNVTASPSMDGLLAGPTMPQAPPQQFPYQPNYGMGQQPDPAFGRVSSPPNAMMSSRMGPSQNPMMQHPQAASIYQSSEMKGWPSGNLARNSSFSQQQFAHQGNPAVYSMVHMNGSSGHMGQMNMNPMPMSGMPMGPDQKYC
Numbers stand for hits. Rule as the data show it, unless noted: active = activation above about 22%; inactive = the rest.

For Cc1cc2cc(CNS(=O)(=O)c3ccc4ccccc4c3)ccc2n1C the results were TR-FRET SRC-2 ct 3303, PPARg SRC2 recr inactive, PPARg SRC-1 ag inactive, PPARg SRC-3 ag 38, PPARg SRC2 conf 104, PPARg SRC1 ag 79 and PPARg SRC3 conf 65.
`CCCC1O[C@@H]2C[C@H]3[C@@H]4CCC5=CC(=O)C=C[C@]5(C)[C@H]4[C@@H](O)C[C@]3(C)[C@]2(C(=O)CO)O1` (stereo partly drawn) gave SRC3 TRFRET art inactive, SRC1 TRFRET art inactive, TR-FRET SRC-2 ct inactive, PPARg SRC2 recr inactive, PPARg SRC-1 ag inactive and PPARg SRC-3 ag inactive.
Screening CCOc1ccc(CCNC(=O)CSc2cc(=O)n(CC)c3ccccc23)cc1OCC returned SRC3 TRFRET art inactive, SRC1 TRFRET art inactive, TR-FRET SRC-2 ct 2084, PPARg SRC2 recr 30.7, PPARg SRC-1 ag 20.5, PPARg SRC-3 ag inactive, PPARg SRC2 conf 24.9, PPARg SRC1 ag inactive and PPARg SRC3 conf inactive.
For O=C(NC(=O)c1ccccc1)OCCN1C(=O)c2ccccc2C1=O the results were SRC3 TRFRET art inactive, SRC1 TRFRET art inactive, TR-FRET SRC-2 ct inactive, PPARg SRC2 recr inactive, PPARg SRC-1 ag inactive and PPARg SRC-3 ag inactive.
Cc1onc(-c2ccccc2Cl)c1C(=O)Nc1nnc(-c2ccc(Br)cc2)s1 was read as TR-FRET SRC-2 ct 2175, PPARg SRC2 recr 28, PPARg SRC-1 ag 29, PPARg SRC-3 ag inactive, PPARg SRC2 conf 32, PPARg SRC1 ag inactive and PPARg SRC3 conf inactive.
Cc1onc(-c2ccccc2Cl)c1C(=O)Nc1nnc(-c2ccc(F)cc2)s1 was read as TR-FRET SRC-2 ct inactive, PPARg SRC2 recr 22, PPARg SRC-1 ag inactive, PPARg SRC-3 ag 32, PPARg SRC2 conf inactive, PPARg SRC1 ag inactive and PPARg SRC3 conf inactive.
Cc1cc2cc(CNC(=O)c3ccc(S(=O)(=O)N4CCCC4)cc3)ccc2n1C was read as TR-FRET SRC-2 ct 5041, PPARg SRC2 recr 83.5, PPARg SRC-1 ag 60.5, PPARg SRC-3 ag 88.2, PPARg SRC2 conf 100.1, PPARg SRC1 ag 84.3 and PPARg SRC3 conf 59.0.
Screening CCC1CCCCN1C(=O)CSc1nnc(-c2ccc(OC)cc2)o1 (stereo not drawn) returned TR-FRET SRC-2 ct inactive, PPARg SRC2 recr inactive, PPARg SRC-1 ag inactive and PPARg SRC-3 ag inactive.
For CC(=O)N1CCN(c2ccc(Nc3ncnc4c3oc3ccccc34)cc2)CC1 the results were TR-FRET SRC-2 ct inactive, PPARg SRC2 recr 23.2, PPARg SRC-1 ag inactive, PPARg SRC-3 ag inactive, PPARg SRC2 conf inactive, PPARg SRC1 ag inactive and PPARg SRC3 conf inactive.
COc1ccc(-c2cn3c(C)c(C(=O)Nc4cc(NC(C)=O)ccc4OC)sc3n2)cc1 was read as TR-FRET SRC-2 ct 2510, PPARg SRC2 recr 39, PPARg SRC-1 ag 23, PPARg SRC-3 ag 47, PPARg SRC2 conf 41, PPARg SRC1 ag 34 and PPARg SRC3 conf 25.
CSc1ncccc1C(=O)OCC(=O)c1ccccc1Br was read as SRC3 TRFRET art inactive, SRC1 TRFRET art inactive, TR-FRET SRC-2 ct inactive, PPARg SRC2 recr inactive, PPARg SRC-1 ag inactive and PPARg SRC-3 ag inactive.
For COc1cccc(C2C3=C(Nc4[nH]n(-c5ccccc5)c(=O)c42)c2ccccc2C3=O)c1 (stereo not drawn) the results were SRC3 TRFRET art inactive, SRC1 TRFRET art inactive, TR-FRET SRC-2 ct inactive, PPARg SRC2 recr inactive, PPARg SRC-1 ag 22, PPARg SRC-3 ag 33, PPARg SRC2 conf 54, PPARg SRC1 ag 54 and PPARg SRC3 conf 56.
COc1ccc(Cc2nnc(Nc3ccc4c(c3)OCCO4)[nH]c2=O)cc1 was read as SRC3 TRFRET art inactive, SRC1 TRFRET art inactive, TR-FRET SRC-2 ct inactive, PPARg SRC2 recr inactive, PPARg SRC-1 ag inactive and PPARg SRC-3 ag inactive.
Screening COc1ccc(/C=N/OCC(=O)N2CCCC2)c(OC)c1 returned SRC3 TRFRET art inactive, SRC1 TRFRET art inactive, TR-FRET SRC-2 ct inactive, PPARg SRC2 recr inactive, PPARg SRC-1 ag inactive and PPARg SRC-3 ag inactive.
CSc1nsc(/C=C/Nc2ccc(F)cc2F)c1C#N was read as SRC3 TRFRET art inactive, SRC1 TRFRET art inactive, TR-FRET SRC-2 ct inactive, PPARg SRC2 recr inactive, PPARg SRC-1 ag inactive and PPARg SRC-3 ag inactive.
Oc1ccccc1CNc1ccc2c(c1)OCCO2 was read as SRC3 TRFRET art inactive, SRC1 TRFRET art inactive, TR-FRET SRC-2 ct inactive, PPARg SRC2 recr inactive, PPARg SRC-1 ag 20.6, PPARg SRC-3 ag inactive, PPARg SRC2 conf inactive, PPARg SRC1 ag inactive and PPARg SRC3 conf inactive.
`O=C(O)CCc1ccc(-c2ccc(Br)cc2)o1` gave TR-FRET SRC-2 ct 2456, PPARg SRC2 recr 42, PPARg SRC-1 ag 28, PPARg SRC-3 ag 62, PPARg SRC2 conf 26, PPARg SRC1 ag inactive and PPARg SRC3 conf inactive.
`N#C/C(=C\c1ccc(N2CCOCC2)o1)C(=O)NCC1CCCO1` (stereo not drawn) gave SRC3 TRFRET art inactive, SRC1 TRFRET art inactive, TR-FRET SRC-2 ct 2010, PPARg SRC2 recr inactive, PPARg SRC-1 ag 20, PPARg SRC-3 ag inactive, PPARg SRC2 conf inactive, PPARg SRC1 ag inactive and PPARg SRC3 conf inactive.
Screening CN(C(=O)CSc1nc2ccccc2s1)c1c(N)n(Cc2ccccc2)c(=O)[nH]c1=O returned SRC3 TRFRET art inactive, SRC1 TRFRET art inactive, TR-FRET SRC-2 ct inactive, PPARg SRC2 recr inactive, PPARg SRC-1 ag inactive and PPARg SRC-3 ag inactive.
CCN(CC)S(=O)(=O)c1ccc2c(c1)nc(CCC(=O)Nc1ccc(N3CCOCC3)cc1)n2C was read as SRC3 TRFRET art inactive, SRC1 TRFRET art inactive, TR-FRET SRC-2 ct inactive, PPARg SRC2 recr inactive, PPARg SRC-1 ag inactive and PPARg SRC-3 ag inactive.
`COc1ccc(NC(=S)N/N=C/c2cccn2Cc2ccc(F)cc2)cc1` gave SRC3 TRFRET art inactive, SRC1 TRFRET art inactive, TR-FRET SRC-2 ct inactive, PPARg SRC2 recr inactive, PPARg SRC-1 ag inactive and PPARg SRC-3 ag inactive.
For CC(=O)N1N=C(c2ccc(C)o2)CC1c1ccc(Br)cc1 (stereo not drawn) the results were TR-FRET SRC-2 ct inactive, PPARg SRC2 recr inactive, PPARg SRC-1 ag inactive and PPARg SRC-3 ag inactive.
Cc1cc2cc(CNC(=O)c3ccc(S(=O)(=O)N4CCCCC4)cc3)ccc2n1C was read as TR-FRET SRC-2 ct 4697, PPARg SRC2 recr 74.5, PPARg SRC-1 ag 83.3, PPARg SRC-3 ag 111.0, PPARg SRC2 conf 173.0, PPARg SRC1 ag 143.3 and PPARg SRC3 conf 101.9.
CCN1c2ccccc2-c2nc3ccccc3n2C1c1cccs1 (stereo not drawn) was read as SRC3 TRFRET art inactive, SRC1 TRFRET art inactive, TR-FRET SRC-2 ct inactive, PPARg SRC2 recr inactive, PPARg SRC-1 ag inactive and PPARg SRC-3 ag inactive.
For O=c1cc(-c2ccc3c(c2)OCO3)oc2ccccc12 the results were SRC3 TRFRET art inactive, SRC1 TRFRET art 2778, TR-FRET SRC-2 ct 2211, PPARg SRC2 recr 27, PPARg SRC-1 ag 33, PPARg SRC-3 ag inactive, PPARg SRC2 conf inactive, PPARg SRC1 ag inactive and PPARg SRC3 conf inactive.
`C=CCn1c(NC(=O)c2ccc(Br)o2)c(S(=O)(=O)c2ccccc2)c2nc3ccccc3nc21` gave TR-FRET SRC-2 ct inactive, PPARg SRC2 recr inactive, PPARg SRC-1 ag 34, PPARg SRC-3 ag 27, PPARg SRC2 conf inactive, PPARg SRC1 ag inactive and PPARg SRC3 conf inactive.
